Source: the supplement of paper PMC12067093, “Discovery and optimisation of a covalent ligand for TRIM25 and its application to targeted protein ubiquitination” (Chemical Science, 2025)
Targets with the largest changes are over-represented here; the source holds about 21,000 in all.

What follows are targets tested with CC1Cc2ccccc2N1C(=O)C1CCCN(C1)C(=O)CCl (mixture of isomers) [TRIM25 ligand 11 (diastereomer mixture)] (assay: probe-labelled cysteine peptide fold change vs DMSO (competition) (log2 fold change); higher = less target engagement (more negative = stronger competition)). Details: 50 µM; THP-1; incubation time: 4 h.
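Also: competitive chemoproteomic profiling in live THP-1 cells with an iodoacetamide desthiobiotin (IA-DTB) probe, comparing probe-labelled peptide intensities in compound-treated cells against DMSO-treated controls.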

Chain of UniProt Q8N1F8 (Q8N1F8 whole entry, looked up): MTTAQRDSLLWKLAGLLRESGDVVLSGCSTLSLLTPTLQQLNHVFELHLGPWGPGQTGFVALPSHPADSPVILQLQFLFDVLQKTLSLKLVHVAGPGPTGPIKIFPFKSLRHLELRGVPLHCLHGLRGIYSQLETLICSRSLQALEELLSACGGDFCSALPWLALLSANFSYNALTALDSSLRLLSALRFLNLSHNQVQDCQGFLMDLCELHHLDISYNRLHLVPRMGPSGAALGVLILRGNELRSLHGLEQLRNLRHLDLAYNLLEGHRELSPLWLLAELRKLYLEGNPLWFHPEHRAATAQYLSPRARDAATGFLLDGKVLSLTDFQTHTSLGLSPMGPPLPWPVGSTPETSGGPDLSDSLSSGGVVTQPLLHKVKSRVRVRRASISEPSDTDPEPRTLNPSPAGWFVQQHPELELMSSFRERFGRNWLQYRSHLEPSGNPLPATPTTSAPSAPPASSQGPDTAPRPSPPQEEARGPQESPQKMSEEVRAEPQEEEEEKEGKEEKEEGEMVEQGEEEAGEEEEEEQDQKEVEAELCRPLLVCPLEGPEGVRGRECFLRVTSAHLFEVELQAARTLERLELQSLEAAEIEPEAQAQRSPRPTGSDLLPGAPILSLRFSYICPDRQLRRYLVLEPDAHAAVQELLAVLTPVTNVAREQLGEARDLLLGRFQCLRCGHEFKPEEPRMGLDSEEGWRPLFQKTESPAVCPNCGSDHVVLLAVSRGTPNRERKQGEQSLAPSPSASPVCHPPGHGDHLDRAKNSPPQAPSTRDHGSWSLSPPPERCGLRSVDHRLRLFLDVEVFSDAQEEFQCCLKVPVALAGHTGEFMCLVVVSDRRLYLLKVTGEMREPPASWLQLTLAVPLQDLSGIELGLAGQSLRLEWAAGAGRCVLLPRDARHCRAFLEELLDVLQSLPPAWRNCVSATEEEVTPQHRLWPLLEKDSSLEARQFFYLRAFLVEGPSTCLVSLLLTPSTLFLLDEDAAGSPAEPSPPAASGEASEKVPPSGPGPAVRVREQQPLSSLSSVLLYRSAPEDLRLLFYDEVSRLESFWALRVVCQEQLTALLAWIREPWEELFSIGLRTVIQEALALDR
Chain of UniProt Q6P1X5 (Q6P1X5 whole entry, looked up): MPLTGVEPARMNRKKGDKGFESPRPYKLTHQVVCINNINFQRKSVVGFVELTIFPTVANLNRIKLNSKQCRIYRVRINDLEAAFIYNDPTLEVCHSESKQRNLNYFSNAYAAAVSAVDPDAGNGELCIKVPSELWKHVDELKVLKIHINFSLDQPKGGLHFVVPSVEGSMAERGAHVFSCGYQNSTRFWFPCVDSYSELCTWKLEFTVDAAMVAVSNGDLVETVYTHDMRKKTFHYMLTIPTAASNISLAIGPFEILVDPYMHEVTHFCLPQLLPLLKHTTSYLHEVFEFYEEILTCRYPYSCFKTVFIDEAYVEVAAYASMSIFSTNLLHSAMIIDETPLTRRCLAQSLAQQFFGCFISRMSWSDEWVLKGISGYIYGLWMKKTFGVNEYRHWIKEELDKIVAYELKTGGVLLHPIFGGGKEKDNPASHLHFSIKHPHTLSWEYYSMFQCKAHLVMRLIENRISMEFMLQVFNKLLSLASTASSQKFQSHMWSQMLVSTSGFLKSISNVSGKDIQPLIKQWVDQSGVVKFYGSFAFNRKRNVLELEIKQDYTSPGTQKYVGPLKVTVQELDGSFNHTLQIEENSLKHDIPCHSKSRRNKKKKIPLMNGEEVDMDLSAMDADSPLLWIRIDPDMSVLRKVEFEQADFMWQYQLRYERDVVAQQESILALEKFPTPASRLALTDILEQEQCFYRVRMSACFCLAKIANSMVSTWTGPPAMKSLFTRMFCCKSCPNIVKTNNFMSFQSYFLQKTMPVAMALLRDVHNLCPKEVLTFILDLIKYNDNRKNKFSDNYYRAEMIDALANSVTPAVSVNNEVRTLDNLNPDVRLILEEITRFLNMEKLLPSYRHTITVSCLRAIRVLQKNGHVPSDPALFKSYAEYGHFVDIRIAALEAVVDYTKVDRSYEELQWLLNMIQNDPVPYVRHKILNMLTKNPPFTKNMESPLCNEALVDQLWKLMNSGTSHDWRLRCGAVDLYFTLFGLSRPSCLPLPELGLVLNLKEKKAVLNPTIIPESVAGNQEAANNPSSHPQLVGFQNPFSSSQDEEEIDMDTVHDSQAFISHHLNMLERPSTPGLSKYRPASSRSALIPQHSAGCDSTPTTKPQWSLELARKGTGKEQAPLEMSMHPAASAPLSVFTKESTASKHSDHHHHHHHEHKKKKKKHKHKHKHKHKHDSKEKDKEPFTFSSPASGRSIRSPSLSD
Chain of UniProt Q9C0D5 (Q9C0D5 whole entry, looked up): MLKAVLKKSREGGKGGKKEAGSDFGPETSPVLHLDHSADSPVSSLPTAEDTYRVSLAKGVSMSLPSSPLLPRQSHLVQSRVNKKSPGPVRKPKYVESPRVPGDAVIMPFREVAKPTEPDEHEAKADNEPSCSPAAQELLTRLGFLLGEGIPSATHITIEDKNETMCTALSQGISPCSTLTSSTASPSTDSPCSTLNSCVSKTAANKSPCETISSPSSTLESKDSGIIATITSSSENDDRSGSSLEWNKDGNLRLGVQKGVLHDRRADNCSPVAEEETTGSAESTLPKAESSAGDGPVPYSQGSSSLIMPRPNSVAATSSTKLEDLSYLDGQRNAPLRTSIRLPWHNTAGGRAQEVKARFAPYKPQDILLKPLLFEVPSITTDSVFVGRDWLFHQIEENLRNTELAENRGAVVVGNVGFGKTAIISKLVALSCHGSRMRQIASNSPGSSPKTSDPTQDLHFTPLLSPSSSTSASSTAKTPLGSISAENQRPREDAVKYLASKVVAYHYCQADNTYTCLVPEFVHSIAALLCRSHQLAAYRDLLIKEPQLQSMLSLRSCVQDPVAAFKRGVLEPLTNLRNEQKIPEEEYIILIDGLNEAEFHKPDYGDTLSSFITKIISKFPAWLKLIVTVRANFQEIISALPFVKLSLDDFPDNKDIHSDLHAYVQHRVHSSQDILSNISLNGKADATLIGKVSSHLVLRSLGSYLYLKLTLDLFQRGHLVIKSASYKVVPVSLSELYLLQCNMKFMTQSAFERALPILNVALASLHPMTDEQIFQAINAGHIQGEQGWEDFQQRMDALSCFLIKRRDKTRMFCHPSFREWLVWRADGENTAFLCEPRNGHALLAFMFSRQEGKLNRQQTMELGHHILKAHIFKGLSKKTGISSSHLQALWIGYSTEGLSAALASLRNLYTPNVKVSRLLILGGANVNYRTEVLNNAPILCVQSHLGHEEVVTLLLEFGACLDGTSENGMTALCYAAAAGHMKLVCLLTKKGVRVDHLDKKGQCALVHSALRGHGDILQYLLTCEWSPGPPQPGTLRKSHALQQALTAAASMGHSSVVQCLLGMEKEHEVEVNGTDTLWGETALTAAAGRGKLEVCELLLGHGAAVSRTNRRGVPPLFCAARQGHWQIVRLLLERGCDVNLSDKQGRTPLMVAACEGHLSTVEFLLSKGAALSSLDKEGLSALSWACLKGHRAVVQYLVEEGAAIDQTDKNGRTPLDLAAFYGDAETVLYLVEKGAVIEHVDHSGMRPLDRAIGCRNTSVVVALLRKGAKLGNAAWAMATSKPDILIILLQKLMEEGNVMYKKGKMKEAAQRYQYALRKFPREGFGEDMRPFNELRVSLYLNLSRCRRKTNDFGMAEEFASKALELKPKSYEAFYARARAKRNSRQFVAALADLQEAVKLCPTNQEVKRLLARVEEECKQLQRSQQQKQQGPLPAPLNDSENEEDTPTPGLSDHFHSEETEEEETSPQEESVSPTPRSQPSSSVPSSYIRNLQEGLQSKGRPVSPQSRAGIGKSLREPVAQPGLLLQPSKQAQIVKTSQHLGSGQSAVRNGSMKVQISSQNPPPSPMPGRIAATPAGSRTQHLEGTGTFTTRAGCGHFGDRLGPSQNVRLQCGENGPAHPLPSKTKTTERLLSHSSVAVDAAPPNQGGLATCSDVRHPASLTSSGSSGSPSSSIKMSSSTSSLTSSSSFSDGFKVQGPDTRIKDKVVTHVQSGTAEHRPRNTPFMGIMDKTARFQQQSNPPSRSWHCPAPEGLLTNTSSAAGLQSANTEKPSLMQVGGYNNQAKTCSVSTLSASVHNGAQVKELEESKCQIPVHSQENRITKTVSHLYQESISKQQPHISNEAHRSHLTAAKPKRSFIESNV
Chain of UniProt Q15654 (Q15654 whole entry, looked up): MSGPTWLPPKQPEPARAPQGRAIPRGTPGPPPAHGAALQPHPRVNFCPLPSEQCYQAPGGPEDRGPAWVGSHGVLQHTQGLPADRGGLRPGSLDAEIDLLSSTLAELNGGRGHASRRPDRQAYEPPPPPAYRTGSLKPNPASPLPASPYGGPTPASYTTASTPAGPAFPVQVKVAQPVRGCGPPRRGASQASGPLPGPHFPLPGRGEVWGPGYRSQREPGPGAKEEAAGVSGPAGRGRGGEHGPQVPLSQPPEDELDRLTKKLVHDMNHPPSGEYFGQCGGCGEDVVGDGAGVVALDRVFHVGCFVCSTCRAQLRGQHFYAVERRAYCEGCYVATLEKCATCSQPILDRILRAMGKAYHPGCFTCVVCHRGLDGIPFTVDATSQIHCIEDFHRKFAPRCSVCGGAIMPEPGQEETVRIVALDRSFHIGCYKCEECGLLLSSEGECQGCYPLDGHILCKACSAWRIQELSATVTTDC
Chain of UniProt P50502 (P50502 whole entry): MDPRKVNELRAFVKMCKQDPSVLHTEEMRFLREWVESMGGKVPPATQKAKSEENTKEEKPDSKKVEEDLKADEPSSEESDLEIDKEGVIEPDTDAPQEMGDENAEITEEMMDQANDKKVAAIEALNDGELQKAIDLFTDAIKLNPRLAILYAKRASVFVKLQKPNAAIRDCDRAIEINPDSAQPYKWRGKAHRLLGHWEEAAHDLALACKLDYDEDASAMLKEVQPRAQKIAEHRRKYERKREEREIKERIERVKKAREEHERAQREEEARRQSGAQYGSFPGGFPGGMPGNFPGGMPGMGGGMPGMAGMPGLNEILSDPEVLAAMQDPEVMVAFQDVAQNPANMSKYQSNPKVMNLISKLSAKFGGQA

Target | probe-labelled cysteine peptide fold change
TRIP6_Q15654_362+365+368_AYHPGCFTCVVCHR (UniProt Q15654) | 0.0784
STK11IP_Q8N1F8_918_NCVSATEEEVTPQHR (UniProt Q8N1F8) | 0.108
ST13_P50502_209_LLGHWEEAAHDLALACKLDYDEDASAMLK (UniProt P50502) | -0.574
TES_Q9UGI8_22_MGLGHEQGFGAPCLK (UniProt Q9UGI8) | -0.176
TANC1_Q9C0D5_800_MDALSCFLIK (UniProt Q9C0D5) | 0.0229
TAF2_Q6P1X5_357_CLAQSLAQQFFGCFISR (UniProt Q6P1X5) | -0.862
TARSL2_A2RTX5_546_FQQDDAHIFCTVEQIEEEIK (UniProt A2RTX5) | 0.235
